Shown are actives, neighbours in structure and some others; about 19% of the full set was active somewhere.
Giardia kill = Small Molecules that selectively kill Giardia lamblia: qHTS; AID 540267, 2011; activity change, % at 7.66 µM, hits read low; 340,000 tested, 0.15% active; Giardia lamblia trophozoite viability; in the data active means activity change below about -80%; inconclusive means between about -30% and that limit;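 further: parasites exposed to compound for two days anaerobically before the ATP read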
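Viability, read as ATP luminescence: trophozoites at 100 cells/well, compound added, 48 hrs anaerobic at 37 deg C, then 15-30 min room-temperature development before reading.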
ELG1 repair inh = qHTS screen for small molecules that inhibit ELG1-dependent DNA repair in human embryonic kidney (HEK293T) cells expressing luciferase-tagged ELG1; 330,000 tested, 2.3% active; HEK293T ELG1-luciferase reporter, luminescence, 16 h; DNA damage induced by 5-fluorouridine; Potency, µM (top dose mostly 46.1 µM), for inactives: at the highest dose activity change, negative = inhibition, actives largely listed as inhibitors; further: potency means the concentration at half of the fitted maximal effect; nearly all actives have a fitted effect of over 55% in size
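Quantitative HTS, concentration-response format. 2,000 cells/well co-treated with 5-fluorouridine and compound, 16 hr in 5% CO2 at 37 °C; ONE-Glo luminescence read after 30 min.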
TDP1 cell noCPT = qHTS for Inhibitors of human tyrosyl-DNA phosphodiesterase 1 (TDP1): qHTS in cells in absence of CPT. DT40 Tdp1-/- hTDP1 cells, no CPT, ATP luminescence, 48 h. Potency, µM (doses to about 46.2 µM), for the others: top-dose activity change, negative = growth inhibition, actives largely listed as inhibitors. 420,000 tested, 15% active; further: potency means the concentration at half of the fitted maximal effect; nearly all actives have a fitted effect of over 55% in size
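Chicken DT40 Tdp1-/- cells stably complemented with human TDP1 were seeded at 400 cells/well with DMSO in place of 20 nM camptothecin. After compound pinning, cells grew at least 48 hr at 37 °C; viability read by CellTiter-Glo luminescence.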
IL1B secr inh = qHTS for Inhibitors of Inflammasome Signaling: IL-1-beta AlphaLISA Primary Screen; THP-1 LPS/ATP IL-1B secretion, AlphaLISA, 16 h; hits give low values; activity change, % at 57.5 µM; 360,000 tested, 4.7% active; AID 743279, 2014; in the data active means activity change below about -50%; inconclusive means mostly about -30% to -49%
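THP-1 cells pretreated 1 hr with compounds (up to 57.5 uM final), then stimulated with LPS (250 ng/mL final) plus ATP (1.25 mM final); secreted IL-1B measured by AlphaLISA after 16 hr, decreased signal indicating inhibition.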
DT40 TDP1 CPT = qHTS for Inhibitors of human tyrosyl-DNA phosphodiesterase 1 (TDP1): qHTS in cells in presence of CPT; chicken DT40 Tdp1-/-;hTDP1 cells + 20 nM CPT, ATP luminescence, 48 h; Potency, µM (doses to about 46.2 µM), without a hit: top-dose activity change, negative = growth inhibition, hits mostly inhibitors; 420,000 tested, 12% active; further: potency means the concentration at half of the fitted maximal effect; nearly all actives have a fitted effect of over 55% in size
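Cell growth measured by CellTiter-Glo luminescence after a minimum 48 h, 37 C compound exposure with 20 nM CPT in Tdp1-knockout DT40 cells stably expressing hTDP1, seeded 400/well; qHTS titration format.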
TDP1 block = qHTS Assay for Inhibitors of Tyrosyl-DNA Phosphodiesterase (TDP1); Potency, µM (doses to about 130 µM), inactives show at the highest dose activity change, negative = inhibition, actives largely listed as inhibitors; recombinant TDP1, AlphaScreen DNA substrate cleavage; AID 485290, 2010; 350,000 tested, 0.28% active; further: potency means the concentration at half of the fitted maximal effect; nearly all actives have a fitted effect of over 40% in size
Target sequence (Q9NUW8 whole entry, looked up): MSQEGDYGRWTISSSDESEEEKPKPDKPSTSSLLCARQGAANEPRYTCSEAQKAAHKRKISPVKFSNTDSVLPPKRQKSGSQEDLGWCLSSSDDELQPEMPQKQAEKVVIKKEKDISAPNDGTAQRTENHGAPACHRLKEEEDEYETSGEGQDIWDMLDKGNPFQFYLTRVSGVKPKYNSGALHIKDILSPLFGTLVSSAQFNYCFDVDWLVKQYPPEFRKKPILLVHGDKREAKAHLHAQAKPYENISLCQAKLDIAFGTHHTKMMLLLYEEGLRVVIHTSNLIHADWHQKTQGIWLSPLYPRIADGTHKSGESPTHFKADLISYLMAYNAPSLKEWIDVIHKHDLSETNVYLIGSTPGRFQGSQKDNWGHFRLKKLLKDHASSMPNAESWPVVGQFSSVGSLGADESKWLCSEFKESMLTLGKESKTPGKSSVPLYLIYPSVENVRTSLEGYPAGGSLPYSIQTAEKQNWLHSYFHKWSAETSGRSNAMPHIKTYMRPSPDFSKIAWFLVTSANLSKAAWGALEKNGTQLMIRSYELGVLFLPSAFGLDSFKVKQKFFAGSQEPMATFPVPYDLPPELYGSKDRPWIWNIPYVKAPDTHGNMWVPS
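Tdp1 1 nM final; 15 min RT w/ cpd; substrate 15 nM, 5 min; beads 10 ug/ml, 10 min; AlphaScreen read. Neg ctrl: no enzyme.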
The depositor's hits bear a star; [ ] = dose if it differs, or a comment. Unless noted, the call rests on the fitted dose curve; in most records, active means well fitted curve in the direction sought with a large enough effect; inconclusive means small, poorly fitted or top-dose-only effect, or another doubt; inactive means no such curve, though single readings can be large; an effect the other way counts as inactive or inconclusive. On the % scale 0 is the no-effect control and ±100 the full control effect.

C/C(=N\N=C(N)N)c1cccc([N+](=O)[O-])c1 was read as Giardia kill 0, ELG1 repair inh 5%, TDP1 cell noCPT 13µM*, IL1B secr inh -6, DT40 TDP1 CPT inconclusive and TDP1 block 8%.
COc1ccc(CNC(=O)CN(C)c2nn3c(=O)cc(C)nc3s2)cc1 was read as TDP1 cell noCPT -1%, DT40 TDP1 CPT -10% and TDP1 block 5%.
For COc1cc2c(C(=O)N3CCN(C)CC3)c(C)oc2cc1Br the results were Giardia kill 9, ELG1 repair inh -5%, TDP1 cell noCPT -13%, IL1B secr inh 14, DT40 TDP1 CPT 0% and TDP1 block 2%.
CC1CCN(C(C)C(=O)Nc2cc(S(=O)(=O)N3CCCCC3)ccc2Cl)CC1 (centres undefined) was read as Giardia kill 5, ELG1 repair inh 34%, TDP1 cell noCPT inconclusive, IL1B secr inh -17, DT40 TDP1 CPT inconclusive and TDP1 block -10%.
Cc1cccc(C)c1NC(=O)C(c1ccccc1)n1c(=O)c(-c2ccccc2)nc2ccccc21 (centres undefined) was read as TDP1 cell noCPT 16µM*, IL1B secr inh -24 and DT40 TDP1 CPT inconclusive.
For O=C1NC[C@@H](c2ccccc2)OC(=O)[C@H](Cc2ccc(F)cc2)C/C=C\C[C@@H]1CC(=O)N(CCO)Cc1ccccc1 the results were Giardia kill 3, ELG1 repair inh -18%, TDP1 cell noCPT 23µM*, IL1B secr inh inconclusive, DT40 TDP1 CPT inconclusive and TDP1 block 1%.
`CCOC(=O)c1sc2ncnc(Nc3cccc(C(=O)O)c3)c2c1C` gave Giardia kill 5, ELG1 repair inh inconclusive, TDP1 cell noCPT -5%, IL1B secr inh 24, DT40 TDP1 CPT -22% and TDP1 block 3%.
Screening Cc1cccc(C(=O)Nc2ccc(C(=O)/C=C/c3ccncc3)cc2)c1 returned Giardia kill 7, ELG1 repair inh inconclusive, TDP1 cell noCPT inconclusive, IL1B secr inh 6 and DT40 TDP1 CPT inconclusive.
For CC(=O)NCCNC(=O)CCCc1nnc2n(CCC(C)C)c(=O)c3sccc3n12 the results were TDP1 cell noCPT -2%, DT40 TDP1 CPT -5% and TDP1 block 3%.
For CC(=O)OCCC(C)CCC=C(C)C (centres undefined) the results were TDP1 cell noCPT -5%, DT40 TDP1 CPT 9% and TDP1 block -3%[56.1 µM].
Screening O=C(CCCNS(=O)(=O)c1cccs1)N1CCN(c2cccc(Cl)c2)CC1 returned Giardia kill 8, ELG1 repair inh 23µM*, TDP1 cell noCPT inconclusive, IL1B secr inh -16, DT40 TDP1 CPT inconclusive and TDP1 block 2%.
COc1ccc(C2/C=C\CN(S(=O)(=O)CC34CCC(CC3=O)C4(C)C)CC(=O)N2Cc2ccc(F)cc2)cc1 (centres undefined) was read as Giardia kill 16 and TDP1 block 7%.
